KB-V1 MDR tox – kills drug-selected multidrug resistant KB-V1 cells. KB-V1 MDR cells viability, CellTiter-Glo, 72 h. hit rate 3.4% among 400,000. Potency, µM (titrated, usually from 46.1 µM), most hits filed as cytotoxic; further: on the % scale 0 is the no-effect control and ±100 the full control effect; nearly all actives have a fitted effect of over 60% in size
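Cells of the MDR subline KB-V1 are plated, dosed with compound at multiple concentrations, and incubated 72 h at 37 degrees C; CellTiter-Glo is then added and luminescence read after 10 min.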
HT1080 IDH1KD tx – toxicity to HT-1080 IDH1 knockdown cells (counter line). HT-1080 IDH1 knockdown viability, ATP luminescence, 48 h. Potency, µM (top dose mostly 46.1 µM), inactives show top-dose activity, negative = toxicity, most hits filed as cytotoxic. hit rate 2% among 360,000. AID 686971;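 further: 0% = DMSO wells and -100% = cell-free medium wells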
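Knockdown cells (IDH1KD HT-1080) received compounds 2 h after plating at 750 cells/well and were kept 48 h at 37 °C in 5% FBS RPMI. A CellTiter-Glo luminescence read gave % activity for curve fitting.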
TGFb SMAD3 inh – blocks TGF-b signaling; HepG2 CAGA-GFP TGF-b/SMAD3 reporter, GFP fluorescence, 18 h; TGF-beta stimulated, 500 pg/mL final; Potency, µM (doses to about 46.1 µM), for the others: top-dose activity, negative = inhibition, actives largely listed as inhibitors; hit rate 1.2% among 410,000; AID 588855; further: on the % scale 0 is the no-effect control and ±100 the full control effect; nearly all actives have a fitted effect of over 65% in size
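Inhibition was scored as loss of TGF-beta-induced (500 pg/mL final, 18 hours, 37 degrees C) GFP in HEPG2 cells carrying a CAGA-GFP reporter, in DMEM with 1% FBS. Well GFP was summed per cell; Activity was normalised to unstimulated and stimulated DMSO wells, then concentration-response fitting.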
HepG2 viability – kills HepG2 cells in TGF-b inhibitor counter-screen. HepG2 CAGA-GFP viability, ATP luminescence, 18 h. Potency, µM (series often up to 46.1 µM), for the others: at the highest dose activity change, negative = cytotoxicity, usual class: cytotoxic. hit rate 0.76% among 410,000
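HepG2 CAGA-GFP cells (1000/well, DMEM with 1% FBS) received compound, then TGF-beta at 500 pg/mL final, and were incubated 18 hours at 37 degrees C. Viability was read by CellTiter-Glo luminescence. Media-only wells were set as complete cell-killing and DMSO as no toxicity.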
KB-3-1 tox – KB-3-1 parental cell cytotoxicity; KB-3-1 viability, CellTiter-Glo ATP luminescence, 72 h; Potency, µM (highest dose often 46.1 µM), actives largely listed as cytotoxic; hit rate 1.4% among 400,000; further: on the % scale 0 is the no-effect control and ±100 the full control effect; nearly all actives have a fitted effect of over 60% in size
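Luminescent ATP read-out (CellTiter-Glo) measures survival of drug-naive KB-3-1 cells after 72 h compound exposure at 37 °C. Titration series was screened from lowest to highest concentration, with DMSO vehicle plates as background controls.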
HT1080-NT tox – kills 2HG-producing HT-1080-NT fibrosarcoma cells. HT-1080-NT fibrosarcoma viability, CellTiter-Glo ATP luminescence, 48 h. Potency, µM (top dose mostly 46.1 µM), inactives show top-dose activity, negative = less viability, actives largely listed as cytotoxic. hit rate 1.6% among 360,000;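 further: NT is the 2HG producing partner of a matched IDH1 knockdown line; 0% = DMSO-treated cells and -100% = media-only wells without cells; nearly all actives have a fitted effect of over 55% in size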
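Compounds were tested in concentration-response format on HT-1080-NT cells for 48 hours at 37 degrees C. Cell viability came from CellTiter-Glo luminescence; curves were classified by r2, response magnitude and activity.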
* marks the source's active call; other numbers are inactive results; i = inactive; ? = inconclusive; / = no result given. In the library only some 6.6% were active in any assay of this set; here they are far more common. The call rests on the fitted dose curve; in most records, active means well fitted curve in the direction sought with a large enough effect; inconclusive means small, poorly fitted or top-dose-only effect, or another doubt; inactive means no such curve, though single readings can be large; an effect the other way counts as inactive or inconclusive. Potency means the concentration at half of the fitted maximal effect.

SMILES	KB-V1 MDR tox	HT1080 IDH1KD tx	TGFb SMAD3 inh	HepG2 viability	KB-3-1 tox	HT1080-NT tox
CC1(C)Cc2ccccc2C(N/N=C/c2ccc([N+](=O)[O-])cc2)=N1	i	3%	0%	-2%	i	13%
O=C(NC1CC1)c1sc2cc(Cl)ccc2c1Cl	?	6%	-2%	-23%	i	7%
Cc1ccc(OCCN2CCN(c3nc(NCc4ccco4)c4ccccc4n3)CC2)cc1	16µM*	-14%	?	-113%	?	-12%
O=C(Nc1c(C(=O)O)oc2ccccc12)c1ccc(C(F)(F)F)cc1	i	/	6%	-16%	i	/
Nc1c(C(=O)Nc2ccc(OC(F)(F)F)cc2)nnn1Cc1ccccc1	i	/	-7%	-6%	i	/
OC(c1ccccc1)(c1nc(-c2ccccc2)cs1)C(F)(F)F (stereo not drawn)	i	?	?	-109%	i	21µM*
CN(C)c1ccc(N2C(=O)CSC2=S)cc1	i	1%	-6%	-33%	i	2%
CCN(c1cccc(C)c1)S(=O)(=O)c1cc(CN2C(=O)c3cccnc3C2=O)ccc1OC	?	9%	2%	11µM*	i	-2%
COc1ccc([N+](=O)[O-])cc1C(=O)Nc1ccc(Cc2ccncc2)cc1	i	1%	0%	-27%	i	13%
Nc1c(C(=O)Nc2ccccc2Br)sc2nc(-c3cccs3)ccc12	i	/	-1%	-2%	i	/
O=C(/C=C/[C@H]1O[C@@H](n2cnc3c(NC(=O)c4ccccc4)ncnc32)[C@H](O)[C@@H]1O)NCCc1ccc(F)cc1	i	2%	-4%	1%	i	-3%
CCn1cc2nc(SCC(=O)Nc3ccc(OC)c(OC)c3)n(Cc3ccc(OC)cc3)c(=O)c2n1	i	-18%	-17%	-4%	i	-21%
Cc1ccc(-c2nc(C(Cl)Cl)c3ccccc3n2)cc1	21µM*	-21%	-4%	-13%	21µM*	-16%
COc1ccc(NCc2cc3ccccc3[nH]c2=O)cc1	i	-22%	-9%	-16%	i	-8%
CN(Cc1ccc(F)cc1)C(=O)c1cccc(NS(=O)(=O)c2ccccc2)c1	i	-12%	0%	-1%	i	-11%
O=C(O)c1ccc2c3c(ncnc13)-c1ccccc1C2=O	i	?	0.79µM*	1µM*	?	?
C=C(C)COc1ccc(-c2[nH]ncc2-c2ccc(OC)c(OC)c2)c(O)c1	1.3µM*	4.6µM*	?	-44%	1.6µM*	7.3µM*
COc1ccc(/C=N/NC(=S)NCCc2ccccc2)cc1	i	-6%	?	-64%	i	-15%
COC(=O)c1ccc2c(c1)N(CC(=O)Nc1cccc(Cl)c1C)C(=O)c1ccccc1S2	?	/	-10%	-1%	i	/
COC(=O)c1ccc(CNC(=O)c2ccc(S(=O)(=O)N3CCCC(C)C3)cc2)cc1 (stereo not drawn)	16µM*	8%	?	-10%	i	-1%
COc1ccc(-n2nnnc2SCC(=O)NCCc2ccc(OC)c(OC)c2)cc1	8.2µM*	-24%	0%	-1%	i	-9%
O=C(Cn1c(=O)n(-c2ccccc2)c(=O)c2oc3ccccc3c21)Nc1ccccc1	15µM*	4%	7%	5%	i	-1%
CCCCc1nn2c(C)c(-c3ccc(OCC)cc3)nc2s1	i	/	?	-34%	i	/
COc1ccc(Cn2c(/C=C/c3ccccc3)nc3ccccc32)cc1	13µM*	?	?	-60%	?	11µM*
COc1cccc(C(=O)NCCS(=O)(=O)N2CCCCC2)c1	i	9%	-1%	-3%	i	12%
SMILES	KB-V1 MDR tox	HT1080 IDH1KD tx	TGFb SMAD3 inh	HepG2 viability	KB-3-1 tox	HT1080-NT tox
COc1ccc(/C=C/C(=O)Nc2ccc3nc(N4CCCCC4)cc(C)c3c2)cc1OC	i	/	13µM*	-93%	?	/
CCN(CC)S(=O)(=O)c1csc(C(=O)Nc2ccccn2)c1	23µM*	5%	-3%	-5%	i	3%
COc1oc(C(=O)NC2CCCCC2)c(-c2ccc(Cl)cc2)c1S(=O)(=O)c1ccccc1	4.6µM*	?	0%	-2%	?	?
OC(c1ccccc1)(c1ccccc1)C1CCN(CCCOc2ccccc2Cl)CC1	?	?	/	/	?	21µM*
COC(=O)C1NN=C(C(=O)c2ccc(Cl)cc2)C1c1ccc(OC)cc1 (stereo not drawn)	?	-1%	-23%	-1%	i	-2%
CCN(CC)C(=O)Cn1cc(SCC(=O)Nc2cccc(C)c2)c2ccccc21	i	/	-25%	-30%	i	/
Cc1c(CCC(=O)NCCc2ccccc2F)c(=O)oc2cc(O)ccc12	i	/	-1%	-6%	i	/
COc1ccc(N2CCN(c3cc(C(=O)NC4CCCCC4)ncn3)CC2)cc1OC	15µM*	-10%	-13%	-71%	i	-4%
CCCCC[C@H](C)N1C[C@@H](COCc2ccccc2)Oc2cc(N3CC[C@@H](O)C3)ccc2S1(=O)=O	?	?	/	/	i	?
CCOC(=O)c1cnc(-n2cc(C)cn2)nc1Nc1ccccc1OCC	1.2µM*	5%	-12%	5%	?	19%
COc1ccc(OCC(=O)Nc2ccccc2C(=O)OCc2cc(=O)n3nc(C)sc3n2)cc1	/	/	-1%	11%	/	/
Cc1ccc(C)c(CN2C(=O)C3(c4ccccc42)N(c2ccc(Cl)cc2)C(=O)CS3(=O)=O)c1 (stereo not drawn)	i	/	2%	-20%	i	/
O=C(Cn1c(=O)n(Cc2nc(-c3ccccc3)no2)c(=O)c2cc3c(cc21)OCO3)Nc1ccc(Cl)cc1	i	/	2%	1%	i	/
CCOc1ccccc1NC(=O)CN1C(=O)CC(c2ccco2)Sc2ccccc21 (stereo not drawn)	13µM*	/	-2%	-29%	?	/
Cc1nn(C)c(Oc2cccc(Cl)c2)c1C(=O)Nc1ccc(F)cc1	15µM*	-20%	1%	-2%	i	-11%
CCOc1ccc(S(=O)(=O)N2CCCCC2)cc1NC(=O)Cc1ccsc1	12µM*	3%	-8%	3%	i	0%
CCCc1nc2cc(C)c(Br)c(C)n2c1Cc1ccsc1	i	-29%	/	/	i	?
CCOC(=O)c1cc(-c2ccccc2)n(CCCC(=O)Nc2ccc(CC)cc2)c1C	i	/	?	-41%	?	/
Cc1ccc(C(=O)N[C@H](C(=O)NC2CCCCC2)C(C)C)cc1	10µM*	4%	-23%	-4%	i	0%
C=CCOC(=O)c1[nH]c2c(c1C)C(=O)CC(c1ccco1)C2 (stereo not drawn)	?	0.37µM*	?	0%	?	?

Source: PubChem (National Center for Advancing Translational Sciences (NCATS))
